In the library only some 7.2% were active in any assay of this set; here they are far more common.
Efflux pump inh: inhibitors of Candida antifungal efflux pumps expressed in yeast | inhibition, % at 10 µM | hit rate 0.44% among 330,000 | S. cerevisiae Candida pump triplex, Nile Red efflux | AID 485275;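 active means plate passing quality check with inhibition over a set limit, or well fluorescence over plate mean plus 4 SD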;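 further: Nile Red retained in pooled yeast measured as flow cytometry median fluorescence; 0% = buffer negative control and 100% = Enniatin B positive control; higher means more Nile Red kept so more efflux inhibition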
Mot1-301 SUMO: inhibitors of SUMOylation pathway: yeast Mot1-301 growth rescue; S. cerevisiae Mot1-301 growth rescue, ATP luminescence, 38.5C; percent above DMSO median, 100 means doubled; growth rescue, % at 18.8 µM; hit rate 1% among 320,000;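 active means every valid replicate shows activation above 250% relative to neutral control wells; inactive means the rest, any valid replicate at or below 250%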;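 further: OY570 slx delta 5 strain wells were the positive control but not used for scaling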
ALR H2O2 inh: inhibitors of human sulfhydryl oxidase ALR. hit rate 3.8% among 290,000. inhibition, % (test concentration not listed). purified ALR, DTT oxidation, H2O2 HRP-luminol luminescence. AID 485317;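 active means mean replicate inhibition above about 79%, with every replicate also reaching it, limit read from the data; inconclusive means only one of the two criteria met; inactive means mean below limit and not every replicate reaching it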
VLA-4 inh: inhibition in a human VLA-4 binding assay. P13612. VLA-4 expressing cells, ligand binding flow cytometry. inhibition, % (about 7 µM as worked out from the volumes in the protocol). hit rate 0.2% among 330,000; in the data active means inhibition above about 50%
Target sequence (P13612 whole entry, looked up): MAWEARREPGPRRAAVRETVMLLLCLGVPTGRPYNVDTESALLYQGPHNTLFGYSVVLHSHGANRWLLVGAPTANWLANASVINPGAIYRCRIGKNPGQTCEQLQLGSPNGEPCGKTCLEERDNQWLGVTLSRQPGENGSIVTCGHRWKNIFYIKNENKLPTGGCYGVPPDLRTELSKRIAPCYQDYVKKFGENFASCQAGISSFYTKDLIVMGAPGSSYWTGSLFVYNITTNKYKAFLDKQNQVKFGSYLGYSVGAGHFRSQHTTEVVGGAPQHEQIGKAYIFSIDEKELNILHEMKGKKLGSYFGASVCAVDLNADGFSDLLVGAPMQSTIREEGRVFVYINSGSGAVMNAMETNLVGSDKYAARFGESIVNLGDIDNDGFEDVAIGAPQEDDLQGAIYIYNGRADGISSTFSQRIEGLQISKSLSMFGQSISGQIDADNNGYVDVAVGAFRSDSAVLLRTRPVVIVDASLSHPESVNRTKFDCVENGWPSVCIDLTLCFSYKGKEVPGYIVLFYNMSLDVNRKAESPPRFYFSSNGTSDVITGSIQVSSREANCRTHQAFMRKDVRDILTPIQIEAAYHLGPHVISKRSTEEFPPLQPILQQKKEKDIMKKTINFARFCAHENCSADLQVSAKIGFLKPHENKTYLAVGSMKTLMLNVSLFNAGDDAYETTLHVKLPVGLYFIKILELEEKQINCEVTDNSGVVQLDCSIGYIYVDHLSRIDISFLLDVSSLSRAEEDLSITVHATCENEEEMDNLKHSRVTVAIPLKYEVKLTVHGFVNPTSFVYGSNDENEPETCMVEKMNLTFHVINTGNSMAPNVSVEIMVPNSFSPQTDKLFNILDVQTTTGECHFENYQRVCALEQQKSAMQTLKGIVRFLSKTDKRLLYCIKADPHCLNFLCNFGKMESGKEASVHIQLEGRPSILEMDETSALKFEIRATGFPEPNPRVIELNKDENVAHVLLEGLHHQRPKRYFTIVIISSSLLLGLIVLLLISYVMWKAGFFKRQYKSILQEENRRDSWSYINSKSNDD
A1 inh: inhibitors of the anti-apoptotic protein A1, read as caspase activation; MEF A1-2A-BIM cells, Caspase-Glo 3/7 luminescence, 3 h; percent of clofoctol response, vehicle zero; caspase activation, % (concentration not given with the values); hit rate 0.066% among 330,000;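 active means over half of replicate activation scores above 10%, or exactly half above 10 with the replicate mean above 10; inconclusive means replicate mean below 10 yet half the replicates above 10; inactive means over half of replicates below 10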
AHR activator: human AHR activation; hit rate 2.5% among 320,000; AHR-responsive luciferase reporter cells, luminescence; activation, % at 5 µM; P35869; in the data active means activation above about 47%;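 further: 0% = vehicle wells and 100% = reference agonist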
* hit, by the source's call; ? = inconclusive; · = no result given.

SMILES | Efflux pump inh | Mot1-301 SUMO | ALR H2O2 inh | VLA-4 inh | A1 inh | AHR activator
COc1cc(OC)cc(-c2n[nH]c(=S)n2-c2ccc3c(c2)OCO3)c1 | -0.1 | -5.7 | · | 24.6 | 0.2 | 18.3
CNC(=S)N/N=C(\C)c1ccc2c(c1)OCCO2 | 0.4 | 15.4 | 21.9 | 7.9 | -1.4 | 48.4*
O=C(CSc1nc2ccccc2[nH]1)Nc1ccc2c(c1)CCC2 | -0.1 | 8.7 | 52.0 | 21.9 | 0.0 | 22.4
CCCS(=O)(=O)N1CCCC(C(=O)NCCCN(C)c2ccccc2)C1 (stereo not drawn) | 0.0 | -5.8 | 81.6* | 13.3 | 0.5 | -2.8
Cc1ccc2c(cnn2C(=O)CCC(=O)NCc2ccccc2Cl)c1 | -0.1 | -8.2 | -4.4 | 34.8 | · | 0.2
Cc1ccsc1/C=C1\SC(N2CC(C)OC(C)C2)=NC1=O (stereo not drawn) | 0.0 | 217.3 | 99.6* | -7.4 | 0.1 | 24.1
COc1cc(CC(=O)OCn2nnc3ccccc3c2=O)cc(OC)c1OC | 0.1 | -8.1 | -2.4 | 15.0 | 0.0 | -2.7
C/C(=N\NC(=O)c1ccccc1O)C1C(=O)c2ccccc2C1=O | 0.1 | 10.8 | 97.7* | -5.5 | -9.6 | 31.9
Cc1csc(/N=C/c2ccc([N+](=O)[O-])cc2)n1 | -0.2 | 4.6 | 84.8* | 17.9 | 0.3 | 1.9
COC(=O)c1ccc(COc2ccc3c(c2)CCC3)o1 | -0.2 | 27.6 | · | 9.3 | -1.4 | 7.2
COc1cccc(N2CCN(c3ccc4nnc(CCC(=O)Nc5ccc(F)cc5)n4n3)CC2)c1 | -0.1 | 7.3 | 80.3* | 3.1 | -0.2 | 1.2
CCCCn1c(SCC(=O)Nc2cccc(OC)c2)nc2ccc(N3CCOCC3)cc2c1=O | 0.0 | -8.2 | 99.1* | -12.5 | -0.4 | 12.4
O=c1[nH]c(-c2cccnc2)nc2sc(-c3ccccc3)cc12 | 0.1 | 14.2 | 3.4 | 48.8 | 0.3 | 75.0*
O=[N+]([O-])c1ccccc1N=Nc1ccc(O)cc1 | 0.0 | 34.5 | 80.2* | -0.9 | -2.4 | 4.6
Cc1cc(C(=O)N/N=C/c2cc(Br)ccc2OC(=O)c2ccc(Br)cc2)n[nH]1 | 0.1 | 4.1 | -0.1 | 0.1 | -0.1 | 50.3*
O=C(O)c1ccccc1C(=O)Nc1ccc(Nc2ccc([N+](=O)[O-])cc2[N+](=O)[O-])cc1 | -0.1 | -10.3 | 95.9* | -5.2 | -0.2 | 1.4
COc1ccc(N/C=C/C(=O)c2ccccc2)cc1 | 0.0 | -17.7 | -6.2 | 6.3 | -7.1 | -0.8
O=C(CN1CCN(c2ccc(O)cc2)CC1)Nc1ccc2c(c1)OCCO2 | 0.2 | -6.2 | 77.7* | 7.7 | -1.3 | 1.8
COc1ccc(C(F)(F)F)cc1N/C=C/c1nnnn1-c1ccc2ccccc2c1 | -0.1 | 322.1 | 0.9 | 8.1 | -0.3 | -0.7
CC(/C=C1\SC(=O)N(CCCC(=O)O)C1=O)=C\c1ccccc1 | 0.2 | 31.7 | 96.9* | 4.0 | -0.9 | -4.5
OCCN(CCO)Cc1ccc(Br)cc1 | 0.1 | -0.3 | -3.8 | 12.4 | -0.5 | 63.2*
CCc1nnc(NS(=O)(=O)c2ccc(NC(=O)Nc3ccc(OC)cc3)cc2)s1 | 0.1 | 6.9 | · | 2.0 | -0.1 | -1.1
C[C@H]1CN([C@@H](C)CO)C(=O)Cc2cc(NS(=O)(=O)c3cccs3)ccc2O[C@H]1CN(C)S(=O)(=O)c1cn(C)cn1 | 0.5 | -0.8 | -1.9 | -3.5 | -0.2 | -0.5
CC1(S(=O)(=O)O)CC(=O)c2ccccc2C1=O (stereo not drawn) | 0.0 | -8.9 | 93.2* | 8.1 | -1.0 | 2.3
O=C(CSc1n[nH]c(-c2ccccc2)n1)c1ccc(O)c(O)c1 | 0.1 | -18.0 | 98.8* | 11.0 | 0.1 | 8.0
SMILES | Efflux pump inh | Mot1-301 SUMO | ALR H2O2 inh | VLA-4 inh | A1 inh | AHR activator
CCCCOc1cccc(C(=O)Nc2ccc(S(=O)(=O)Nc3nnc(CC)s3)cc2)c1 | 0.1 | -39.3 | 97.0* | -6.0 | -4.1 | -0.4
CCOC(=O)Cn1cncc1-c1ccc([N+](=O)[O-])cc1 | -0.1 | 3.0 | 97.3* | -4.6 | -0.2 | 0.3
Cc1ccc(CCNc2ccc3ccccc3c2)cn1 | 0.0 | 39.7 | 98.8* | 7.9 | 0.0 | 1.0
COc1ccc(N/C=C(/C(C)=O)c2ccccc2)cc1 | -0.1 | 3.0 | 84.0* | -3.3 | 1.1 | 1.5
CSc1nc2c(cc1C#N)CCC2 | 0.1 | 109.3 | -9.9 | -4.3 | -0.3 | -0.9
CCOC(=O)c1c(C)n(C)c2ccc(OC)c(NC(=O)CCN3CCC(Cc4ccccc4)CC3)c12 | 0.1 | 27.9 | -1.2 | 14.9 | -0.2 | 65.8*
CCOC(=O)C(C)Sc1ccc2nnc(CCNS(=O)(=O)c3ccccc3)n2n1 (stereo not drawn) | -0.1 | -4.8 | -17.7 | 12.2 | 0.3 | -1.3
Oc1ccc(Nc2nc(-c3ccc(O)cc3)cs2)cc1 | 0.2 | 5.7 | 100.0* | -0.6 | -0.8 | 38.0
COC(=O)[C@]1(Cc2ccccc2)N[C@H](CN(C)S(=O)(=O)c2ccc(C)cc2)[C@@H]2C(=O)N(Cc3ccccc3)C(=O)[C@@H]21 | 0.1 | 18.1 | · | -5.5 | -0.4 | -1.2
CC(=O)N1CCN(CC(=O)Nc2cc(S(=O)(=O)N3CCCCC3)ccc2C)CC1 | 0.3 | 11.9 | -1.3 | 38.2 | 0.0 | -1.0
Cc1cc(NC(=O)CN2CCN(S(=O)(=O)c3ccc(Cl)cc3)CC2)no1 | -0.2 | -9.8 | -10.0 | -2.2 | -0.3 | 2.4
CCOc1ccc(C2c3cc(OC)c(OC)cc3CC(=O)N2c2ccc(OC)cc2)cc1 (stereo not drawn) | 0.0 | 47.5 | -8.5 | 0.0 | 0.0 | -0.7
COc1ccc(CNS(=O)(=O)c2c(C(=O)N3CCCCC3)c(C)n(C)c2C)cc1 | -0.1 | -28.1 | -2.2 | 15.9 | -1.7 | -0.3
Cc1ccc(CCN2CC(C(=O)NCCN(C)C)CC2=O)cc1 (stereo not drawn) | -0.1 | -0.9 | · | -10.1 | 0.1 | 10.9
CCNc1nc(NC(C)C)nc(SCCOc2ccc(C)cc2)n1 | 0.1 | 24.8 | -3.5 | -0.2 | -0.5 | 47.1*
CC1(C)CC(=O)C2=C(C1)Nc1ccccc1NC2c1ccc([N+](=O)[O-])cc1 (stereo not drawn) | 0.0 | -2.7 | 97.9* | 5.4 | -0.4 | -1.7
Oc1c(/C=N/Nc2cccc3cccnc23)ccc2ccccc12 | -0.4 | 30.3 | -18.1 | -6.5 | -4.2 | 48.4*
CCCNC(=O)CCC(=O)Nc1ncc(-c2ccc(C)cc2)n1C | -0.1 | -8.5 | -6.3 | 2.9 | 0.4 | 4.3
CCCCOc1ccccc1C(=O)NNC(=S)NC(=O)c1ccccc1[N+](=O)[O-] | 0.0 | -4.6 | 84.1* | 3.1 | -1.1 | 1.9
C/C(N)=C(/C#N)C(=O)CSc1nnc(Nc2c(C)cccc2C)s1 | -0.1 | 337.3* | -19.5 | 3.3 | -0.6 | -3.1
Nc1nc(SCC(=O)Nc2cccc(F)c2)n[nH]1 | 0.0 | 5.4 | 10.3 | -0.1 | -0.9 | -0.5
COC(=O)c1cc(C(=O)OCC(=O)Nc2ccccc2OC(F)F)cc([N+](=O)[O-])c1 | 0.1 | 0.6 | -3.6 | -0.8 | -0.8 | 1.0
CCOc1ccc(NC2CCCCC2NS(=O)(=O)c2ccccc2)cc1 (stereo not drawn) | 0.0 | 4.0 | 92.3* | 8.3 | 1.4 | 2.3
CCNc1nc(OC)nc(N(OC)S(=O)(=O)c2ccc(C)cc2)n1 | 0.0 | -3.5 | 82.0* | 9.5 | 2.0 | -0.5
Cc1ccc(S(=O)(=O)N2CCOC2CNC(=O)C(=O)NCc2ccc(Cl)cc2)cc1 (stereo not drawn) | -0.2 | 50.0 | -4.3 | -3.9 | 0.1 | -1.5
COc1cccc(OC)c1C(=O)Nc1ccc2c3c(cccc13)CC2 | 0.0 | -27.3 | 3.6 | -5.8 | 0.3 | 12.5
COc1cccc(OC)c1C(=O)Nc1ccc2c(c1)Cc1ccccc1-2 | 0.2 | 7.3 | 1.9 | 15.3 | -0.1 | 74.8*
O=C(C[n+]1ccc(/C=N/O)cc1)N1CCCCC1 | 0.1 | -18.8 | -4.1 | 3.4 | 1.5 | -0.2

From PubChem BioAssay
